High-throughput results from PubChem.
RGS4-Gao reg = human RGS4-Galphao interaction regulation; AID 1415; P09471; binding response (% of control), % at 10 µM; 0.33% of 220,000 active; Multiplexed bead flow cytometry, RGS4-Galphao binding; actives lie on both sides; in the data active means binding response below about 49% or above about 150%; inactive means in between;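 further: fluorescent Galphao activated with aluminum fluoride binding bead-coupled RGS4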
Target sequence (P09471 whole entry, looked up): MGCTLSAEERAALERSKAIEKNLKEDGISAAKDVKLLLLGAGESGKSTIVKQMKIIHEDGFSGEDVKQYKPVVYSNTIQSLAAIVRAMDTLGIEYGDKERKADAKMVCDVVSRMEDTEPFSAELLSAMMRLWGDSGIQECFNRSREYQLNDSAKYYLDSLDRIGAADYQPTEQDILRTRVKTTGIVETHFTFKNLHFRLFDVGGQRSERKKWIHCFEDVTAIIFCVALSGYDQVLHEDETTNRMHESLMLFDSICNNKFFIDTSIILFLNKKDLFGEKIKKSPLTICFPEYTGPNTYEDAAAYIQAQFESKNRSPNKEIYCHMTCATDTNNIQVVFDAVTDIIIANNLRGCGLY
RGS16-Gao HTS = regulators of human RGS16-Galphao interaction | 0.38% of 220,000 active | binding response (% of control), % at 10 µM | bead-based flow cytometry RGS16-Galphao binding, fluorescence; actives lie on both sides | O15492+P09471;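 further: Galphao activated by GDP with aluminum fluoride before binding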
GSH bead fluor = compound fluoresces at 488/530 nm on GSH beads. fluorescence (KMESF) at 10 µM. GSH beads flow cytometry, compound fluorescence 488/530 nm; hits give high values. 0.25% of 190,000 active; in the data active means fluorescence above about 89;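 further: glutathione beads carrying GST-tagged Bcl family fusion proteins plus one bare bead set; values are compound well signal with DMSO vehicle wells as background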
Avidin fluor = compound fluoresces at 488/530 nm on avidin beads | fluorescence (KMESF) at 10 µM | compound fluorescence 488/530 nm, flow cytometry; hits give high values | 0.38% of 220,000 active; in the data active means fluorescence above about 47
RGS8-Gao reg = modulates binding of RGS8 to human Galphao. AID 1423. P09471. response (percent of control binding), % at 10 µM. multiplexed bead flow cytometry; actives lie on both sides. 0.34% of 220,000 active; in the data active means response below about 60% or above about 140%; inactive means in between;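 further: Galphao activated as the GDP aluminium fluoride complex binding bead-coupled RGS8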
RGS7-Gao = regulators of human RGS7-Galphao interaction. AID 1439. Multiplexed bead flow cytometry, RGS7-Galphao binding; actives lie on both sides. 0.35% of 220,000 active. binding response (% of control), % at 10 µM; in the data active means binding response below about 49% or above about 150%; inconclusive means no clear call, values can overlap the other calls; inactive means in between;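 further: fluorescent Galphao held in activated GDP-AlF4 state binding bead-coupled RGS7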
RGS4-Gao HTS = modulates binding between human RGS4 and Galphao; shares compounds with RGS16-Gao HTS; multiplexed bead flow cytometry, RGS–Galpha-o binding; RGS4–Galpha-o binding response, % at 10 µM; 99% of 1,600 active;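 further: fluorescently labeled Galpha-o bound to GDP with aluminium fluoride binding biotinylated RGS beads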
Biotin-avidin = biotin-avidin bead binding disruption counter-screen | shares compounds with RGS16-Gao HTS | streptavidin beads, fluorescein-biotin binding, flow cytometry | inhibition, % at 10 µM | 1,700 tested, under 10 active;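 active means inhibition above 50%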;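 further: median green fluorescence of gated singlet beads compared with DMSO control wells; 0% = DMSO wells and 100% = complete loss of bead fluorescence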
RGS8-Gao single = RGS8-Galphao interaction regulation, single point confirmation; bead-based flow cytometry RGS8-Galphao binding, fluorescence; actives lie on both sides; AID 1836; 3% of 1,700 active; shares compounds with RGS16-Gao HTS; binding response (% of control), % at 10 µM; in the data active means binding response below about 72% or above about 130%; inactive means in between;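 further: Galphao activated as GDP AlF4 complex before binding bead RGS8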
RGS7-Gao single = RGS7-Galphao interaction regulation, single point confirmation; shares compounds with RGS16-Gao HTS; bead-based flow cytometry RGS7-Galphao binding; actives lie on both sides; response (percent of control binding), % at 10 µM; 7.8% of 1,700 active; in the data active means response below about 75% or above about 130%; inactive means in between;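 further: fluorescent Galphao activated with GDP and aluminum fluoride binding bead-coupled RGS7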
RGS16-Gao single = confirmation of regulators of human RGS16-Galphao interaction. shares compounds with RGS16-Gao HTS. bead-based flow cytometry, RGS16-Galphao binding; actives lie on both sides. response (% of control binding), % at 10 µM. 4% of 1,700 active. AID 1838; in the data active means response below about 74% or above about 130%; inactive means in between;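 further: Galphao activated as the GDP aluminium fluoride complex binding bead-coupled RGS16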
RGS4-Gao single = confirmation of regulators of human RGS4-Galphao interaction | shares compounds with RGS16-Gao HTS | RGS4-Galphao binding, multiplexed bead flow cytometry; actives lie on both sides | binding response (% of control), % at 10 µM | 4% of 1,700 active | AID 1840; in the data active means binding response below about 74% or above about 130%; inactive means in between
RGS19-Gao single = RGS19-Galphao interaction regulation, single point confirmation | response (percent of control binding), % at 10 µM | bead-based flow cytometry RGS19-Galphao binding; actives lie on both sides | shares compounds with RGS16-Gao HTS | 5% of 1,700 active; in the data active means response below about 50% or above about 160%; inactive means in between;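 further: 100% = no compound control and 0% = blank background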
Target sequence (P09471 whole entry, looked up): as above
Target sequence (P49795 whole entry, looked up): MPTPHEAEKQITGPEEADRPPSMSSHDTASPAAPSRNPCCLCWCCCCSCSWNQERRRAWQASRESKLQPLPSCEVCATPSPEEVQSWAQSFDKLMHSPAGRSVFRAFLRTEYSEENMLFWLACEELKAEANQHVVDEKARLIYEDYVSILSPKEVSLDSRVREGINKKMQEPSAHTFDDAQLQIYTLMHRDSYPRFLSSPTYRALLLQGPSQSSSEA
* = called active by the depositor; ? = inconclusive; . = no result given; [ ] = another dose, or the depositor's remark. In the library only some 1.2% were active in any assay of this set; here they are far more common. Unless noted, how the calls were made is not given here.

SMILES	RGS4-Gao reg	RGS16-Gao HTS	GSH bead fluor	Avidin fluor	RGS8-Gao reg	RGS7-Gao	Biotin-avidin	RGS8-Gao single	RGS7-Gao single	RGS16-Gao single	RGS4-Gao single	RGS19-Gao single	others
O=C(CSc1nnnn1C1CCCCC1)Nc1ccc(F)cc1	104	102	22	5	103	108	.	.	.	.	.	.
CC(=O)N(O)CCCCCNC(=O)CCC(=O)N(O)CCCCCNC(=O)CCC(=O)N(O)CCCCCN	61	35	22	4	51*	55	-2	53*	58*	42*	57*	64	RGS4-Gao HTS=61*
COc1ccc(-c2ccc(SCC(=O)N3CCOCC3)nn2)cc1OC	.	.	39	.	.	.	-2	103	105	106	106	108
CC(C)c1csc(CN2CCN(Cc3ccc(F)c(F)c3)C(CCO)C2)n1 (stereo not drawn)	100	101	19	7	97	102	.	.	.	.	.	.
Cc1ccc2c(c1)NC(=O)C(CC(=O)NCc1cccnc1)O2 (stereo not drawn)	154*[activator]	285	21	3	161*[activator]	145	-1	97	104	98	99	100
OC(COc1ccc(Br)cc1)CN1CCOCC1 (stereo not drawn)	.	.	41	.	.	.	3	104	101	108	101	101
CN(c1ccccc1C(=O)O)S(=O)(=O)c1ccc2c3c(cccc13)C(=O)N2	96	94	18	19	100	96	.	.	.	.	.	.
CCOC(=O)c1c(NC(=O)C2CCCO2)sc(C(=O)OC(C)(C)C)c1C (stereo not drawn)	94	81	16	6	88	116	.	.	.	.	.	.
CC(C)c1onc(C(=O)N(C)Cc2ccccc2)c1[N+](=O)[O-]	89	24*	10	2	74	87	4	107	105	113	105	111	RGS4-Gao HTS=89*
COc1ccc(C(NC(C)=O)c2ccc3cccnc3c2O)c(OC)c1 (stereo not drawn)	55	15	13	7	47*	56	2	98	93	98	97	86	RGS4-Gao HTS=55*
COc1ccc(CCNC(=O)/C(=C/c2cccnc2)NC(=O)c2ccccc2)cc1	110	226*[activator]	13	14	127	108	-2	103	107	104	103	92	RGS4-Gao HTS=110*
CSc1nncc(/C(C)=N/O)n1	96	93	12	6	95	98	.	.	.	.	.	.
COc1cccc(NC(=O)C(=O)N2CCOCC2)c1	100	79	14	4	94	104	.	.	.	.	.	.
COc1ccccc1/C=N/NC(=O)c1ccc(-c2ccccc2)cc1	117	191*[activator]	13	17	123	114	2	95	61*	77	76	61	RGS4-Gao HTS=117*
Cn1c(CC(=O)Nc2ccccc2)c(Sc2ccccc2)c2ccccc21	102	105	13	12	102	102	.	.	.	.	.	.
CC#CCNCc1ccccc1	101	92	61	14	98	98	.	.	.	.	.	.
O=C(Nc1ccc(C(=O)O)cc1)Nc1cccc([N+](=O)[O-])c1	122	660	8	15	150*[activator]	121	2	100	102	101	101	94	RGS4-Gao HTS=122*
Clc1cccc(N=NN2CCOCC2)c1Cl	94	98	.	6	96	?	.	.	.	.	.	.
NC(=O)c1c(NC(=O)CN2C(=O)CCC2=O)sc2c1CCCCC2	105	113	28	8	105	106	.	.	.	.	.	.
CC1=C(C#N)C(=O)NC(=O)/C1=C/c1ccc(-c2ccc(S(N)(=O)=O)cc2)o1	103	97	10	11	93	?	.	.	.	.	.	.
CSc1cccc(-n2c(C)cc(C(N)=O)c2C)c1	100	99	15	35	99	101	.	.	.	.	.	.
O=C(Nc1ccc(Oc2ccccc2)cc1)C1CCCO1 (stereo not drawn)	94	89	27	17	97	93	.	.	.	.	.	.
O=C(O)CC1(CC(=O)NCc2cc(F)cc3c2OCOC3)CCCCC1	157*[activator]	151	.	8	129	?	-2	98	101	94	94	90
Cn1c(N)c(C(=O)COC(=O)C2(c3ccccc3F)CCCC2)c(=O)n(C)c1=O	103	105	32	10	103	100	.	.	.	.	.	.
CCOC(=O)c1cc(-c2cccs2)nc2c1c(C)nn2-c1ccccn1	105	158	11	8	114	105	.	.	.	.	.	.
SMILES	RGS4-Gao reg	RGS16-Gao HTS	GSH bead fluor	Avidin fluor	RGS8-Gao reg	RGS7-Gao	Biotin-avidin	RGS8-Gao single	RGS7-Gao single	RGS16-Gao single	RGS4-Gao single	RGS19-Gao single	others
Cc1ccc2nc(-c3ccc(NC(=O)CN4C(=O)c5ccccc5C4=O)cc3)sc2c1	100	100	19	11	99	108	.	.	.	.	.	.
CC(C)(C)CC(C)(C)NC(=S)N1CCN(Cc2ccc3c(c2)OCO3)CC1	102	93	16	10	97	101	.	.	.	.	.	.
CCC/C(O)=C1\C(=O)CC(c2ccccc2)CC1=NCCc1c(C)[nH]c2ccc(C)cc12 (stereo not drawn)	52	14*	16	2	52*	52	.	.	.	.	.	.	RGS4-Gao HTS=52*
COc1ccccc1NC(=O)N1CCC(c2nc3cc(C)c(C)cc3[nH]2)CC1	104	111	12	22	104	104	.	.	.	.	.	.
COc1ccc(N2CCN(C(=O)c3ccc(COc4ccc5c(C)cc(=O)oc5c4)cc3)CC2)cc1	180*[activator]	100	24	84*	99	158*[activator]	-1	102	98	102	100	95
CC(C)(C)c1nnc(NC(=O)CS(=O)(=O)Cc2ccccc2)s1	86	61	17	1	57*	51	-1	103	102	102	101	94	RGS4-Gao HTS=86*
OC(CNCc1ccccc1C(F)(F)F)C(F)(F)F (stereo not drawn)	108	105	12	9	103	117	.	.	.	.	.	.
O=c1/c(=C/c2ccccn2)sc2n1CN(c1ccccc1)CN=2	88	52	3	3	101	92	.	.	.	.	.	.
